Of roughly 7,900 targets only a part is listed; those with a hit were picked by preference. About 0.6% of all pairs of compound and target were hits.
How the values were obtained:
Test in all cases: log2 fold change, soluble protein after heating vs DMSO (PISA); higher = thermal stabilisation; K562 cells, 10 uM, 30 min; active = over 0.2 and 3.5 SD of the protein, either way, in both replicates (recomputed)
[1] = compound: CS(=O)(=O)c1ccc(-c2cnc(N)c(C(=O)Nc3ccccc3)n2)cc1
In short: (§1)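 K562 cells (2×10^6 cells/mL) were treated with 10 μM compound for 30 min, and aliquots were heated for 3 min over 48°C-58°C. Pooled aliquots were extracted in PBS with 0.5% NP-40 at 4°C, and the supernatant after 21,000xg for 90 min was measured by TMTpro 16plex LC-MS/MS with channel sums equalised. Reported thermal stability, relative to control samples and from duplicates, is a log2 fold change.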

crizotinib = compound: C[C@@H](Oc1cc(-c2cnn(C3CCNCC3)c2)cnc1N)c1c(Cl)ccc(F)c1Cl [crizotinib]
In short: as §1

[2] = compound: C[C@@H]1COCCN1C2=NC(=NC(=C2)C3(CC3)S(=O)(=O)C)C4=C5C=CNC5=CC=C4
In short: as §1

[3] = compound: C[C@H](C1=CC=C(C=C1)C(=O)NC2=C3C=CNC3=NC=C2)N
In short: as §1

duvelisib = compound: C[C@H](Nc1ncnc2nc[nH]c12)c1cc2cccc(Cl)c2c(=O)n1-c1ccccc1 [duvelisib]
In short: as §1

gandotinib = compound: Cc1cc(Nc2cc(CN3CCOCC3)c3nc(C)c(Cc4ccc(Cl)cc4F)n3n2)n[nH]1 [gandotinib]
In short: as §1

tozasertib = compound: Cc1cc(Nc2cc(N3CCN(C)CC3)nc(Sc3ccc(NC(=O)C4CC4)cc3)n2)n[nH]1 [tozasertib]
In short: as §1

[4] = compound: Cc1cc(SCc2sc(-c3ccc(C(F)(F)F)cc3)nc2C)ccc1OCC(=O)O
In short: as §1

doramapimod = compound: Cc1ccc(-n2nc(C(C)(C)C)cc2NC(=O)Nc2ccc(OCCN3CCOCC3)c3ccccc23)cc1 [doramapimod]
In short: as §1

ispinesib = compound: Cc1ccc(C(=O)N(CCCN)[C@@H](c2nc3cc(Cl)ccc3c(=O)n2Cc2ccccc2)C(C)C)cc1 [ispinesib]
In short: as §1

bafetinib = compound: Cc1ccc(NC(=O)c2ccc(CN3CC[C@H](N(C)C)C3)c(C(F)(F)F)c2)cc1Nc1nccc(-c2cncnc2)n1 [bafetinib]
In short: as §1

[5] = compound: Cc1cccc(CC(=O)N2CCc3c2ccc(-c2cn(C)c4ncnc(N)c24)c3F)n1
In short: as §1

nilotinib = compound: Cc1cn(-c2cc(NC(=O)c3ccc(C)c(Nc4nccc(-c5cccnc5)n4)c3)cc(C(F)(F)F)c2)cn1 [nilotinib]
In short: as §1

[6] = compound: Cc1nc(Nc2n[nH]c3c2CN(C(=O)N[C@H](CN(C)C)c2ccccc2)C3(C)C)c2sccc2n1
In short: as §1

dasatinib = compound: Cc1nc(Nc2ncc(C(=O)Nc3c(C)cccc3Cl)s2)cc(N2CCN(CCO)CC2)n1 [dasatinib]
In short: as §1

[7] = compound: Cc1ncc(-c2ccnc(Nc3ccc(S(C)(=O)=O)cc3)n2)n1C(C)C
In short: as §1

[8] = compound: Cn1cc(-c2ccc3c(c2)CCN3C(=O)Cc2cccc(C(F)(F)F)c2)c2c(N)ncnc21
In short: as §1

[9] = compound: Cn1cc(-c2ccc3nnc(C(F)(F)c4ccc5ncccc5c4)n3n2)cn1
In short: as §1

tipifarnib = compound: Cn1cncc1[C@@](N)(c1ccc(Cl)cc1)c1ccc2c(c1)c(-c1cccc(Cl)c1)cc(=O)n2C [tipifarnib]
In short: as §1

mubritinib = compound: FC(F)(F)c1ccc(/C=C/c2nc(COc3ccc(CCCCn4ccnn4)cc3)co2)cc1 [mubritinib]
In short: as §1

Measured: log2 fold change

SDCBP (UniProt O00560)
Sequence of UniProt O00560 (O00560 whole entry, looked up): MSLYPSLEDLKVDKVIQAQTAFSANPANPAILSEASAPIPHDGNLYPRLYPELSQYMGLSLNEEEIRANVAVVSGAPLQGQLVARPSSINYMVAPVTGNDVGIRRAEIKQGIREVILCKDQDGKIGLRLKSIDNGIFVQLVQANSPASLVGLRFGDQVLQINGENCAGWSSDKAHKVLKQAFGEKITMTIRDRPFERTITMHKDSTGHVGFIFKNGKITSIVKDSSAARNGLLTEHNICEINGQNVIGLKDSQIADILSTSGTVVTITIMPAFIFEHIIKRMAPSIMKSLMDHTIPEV
inactive: [1] -0.003 | crizotinib -0.216 | [2] 0.101 | [3] -0.043 | duvelisib -0.008 | gandotinib 0.094 | tozasertib 0.048 | [4] 0.086 | doramapimod -0.006 | bafetinib -0.229 | [5] 0.038 | nilotinib 0.015 | [6] -0.021 | dasatinib -0.12 | [7] 0 | [8] -0.076 | [9] -0.058 | tipifarnib 0.018 | mubritinib 0.025
active: ispinesib -0.361

RBM8A (UniProt Q9Y5S9)
active: crizotinib 0.287
inactive: [1] 0.012 | [2] 0.007 | [3] 0.025 | duvelisib 0.019 | gandotinib 0.069 | tozasertib -0.015 | [4] 0.025 | doramapimod -0.078 | ispinesib 0.099 | bafetinib -0.013 | [5] -0.014 | nilotinib -0.047 | [6] -0.063 | dasatinib 0.001 | [7] 0.126 | [8] -0.02 | [9] 0.065 | tipifarnib 0.019 | mubritinib 0.013

RSPRY1 (UniProt Q96DX4)
Sequence of UniProt Q96DX4 (Q96DX4 whole entry, looked up): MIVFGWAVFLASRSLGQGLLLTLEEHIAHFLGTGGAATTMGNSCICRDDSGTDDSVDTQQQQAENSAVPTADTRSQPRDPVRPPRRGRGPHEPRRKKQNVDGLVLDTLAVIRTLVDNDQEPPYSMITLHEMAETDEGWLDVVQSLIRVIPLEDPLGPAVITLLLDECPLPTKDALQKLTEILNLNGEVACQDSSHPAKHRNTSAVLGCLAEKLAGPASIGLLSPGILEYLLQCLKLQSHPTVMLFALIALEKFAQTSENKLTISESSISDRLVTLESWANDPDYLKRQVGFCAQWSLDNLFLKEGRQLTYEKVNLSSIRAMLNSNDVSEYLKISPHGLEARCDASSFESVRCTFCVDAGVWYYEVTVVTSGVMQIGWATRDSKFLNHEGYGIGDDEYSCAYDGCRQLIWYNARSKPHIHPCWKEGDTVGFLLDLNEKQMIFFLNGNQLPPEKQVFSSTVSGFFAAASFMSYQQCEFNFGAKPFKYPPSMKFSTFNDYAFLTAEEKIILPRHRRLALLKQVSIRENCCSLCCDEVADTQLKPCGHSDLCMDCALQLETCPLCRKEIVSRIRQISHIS
inactive: [1] -0.037 | crizotinib 0.11 | [2] 0.02 | [3] -0.006 | duvelisib 0.142 | gandotinib 0.067 | tozasertib -0.053 | [4] 0.012 | doramapimod 0.083 | ispinesib 0.033 | bafetinib 0.052 | [5] -0.05 | nilotinib 0.012 | [6] -0.037 | dasatinib -0.036 | [7] 0.01 | [8] 0.007 | [9] -0.049 | tipifarnib 0.093 | mubritinib -0.039

RTF2 (UniProt Q9BY42)
Sequence of UniProt Q9BY42 (Q9BY42 whole entry, looked up): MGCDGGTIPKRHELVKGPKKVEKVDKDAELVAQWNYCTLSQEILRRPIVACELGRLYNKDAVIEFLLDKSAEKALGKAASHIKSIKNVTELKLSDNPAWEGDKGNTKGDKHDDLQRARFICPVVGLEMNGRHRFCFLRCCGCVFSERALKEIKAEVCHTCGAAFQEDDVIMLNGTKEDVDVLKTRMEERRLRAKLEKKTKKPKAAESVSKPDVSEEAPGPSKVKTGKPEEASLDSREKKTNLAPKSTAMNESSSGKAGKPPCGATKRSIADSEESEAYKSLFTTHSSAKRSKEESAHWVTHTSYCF
inactive: [1] -0.005 | crizotinib 0.234 | [2] -0.061 | [3] -0.089 | duvelisib 0.116 | gandotinib 0.104 | tozasertib 0.166 | [4] -0.003 | doramapimod -0.083 | ispinesib 0.151 | bafetinib -0.074 | [5] -0.001 | nilotinib -0.045 | [6] -0.125 | dasatinib -0.012 | [7] 0.039 | [8] -0.071 | [9] -0.039 | tipifarnib -0.065 | mubritinib -0.047

RRS1 (UniProt Q15050)
Sequence of UniProt Q15050 (Q15050 whole entry, looked up): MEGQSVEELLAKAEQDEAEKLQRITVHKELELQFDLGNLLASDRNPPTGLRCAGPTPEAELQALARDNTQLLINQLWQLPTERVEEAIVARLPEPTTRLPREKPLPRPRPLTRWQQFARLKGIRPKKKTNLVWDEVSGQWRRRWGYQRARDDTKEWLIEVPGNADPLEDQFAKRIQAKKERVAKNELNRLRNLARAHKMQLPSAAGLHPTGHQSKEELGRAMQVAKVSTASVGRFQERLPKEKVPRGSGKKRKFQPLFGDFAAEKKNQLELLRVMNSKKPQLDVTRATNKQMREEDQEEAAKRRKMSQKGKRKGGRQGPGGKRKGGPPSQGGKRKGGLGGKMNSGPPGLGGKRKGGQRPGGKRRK
inactive: [1] -0.022 | crizotinib 0 | [2] -0.365 | [3] 0.304 | duvelisib -0.181 | gandotinib 0.089 | tozasertib 0.094 | [4] -0.034 | doramapimod 0.235 | ispinesib 0.019 | bafetinib 0.121 | [5] -0.125 | nilotinib -0.024 | [6] 0.073 | dasatinib 0.161 | [7] 0.267 | [8] -0.431 | [9] -0.165 | tipifarnib 0.105 | mubritinib -0.226

SCG3 (UniProt Q8WXD2)
inactive: [1] -0.069 | crizotinib 0.074 | [2] -0.089 | [3] -0.109 | duvelisib 0 | gandotinib -0.101 | tozasertib 0.075 | [4] -0.194 | doramapimod 0.124 | ispinesib 0.171 | bafetinib 0.075 | [5] -0.027 | nilotinib 0.172 | [6] -0.098 | dasatinib 0.151 | [7] -0.032 | [8] 0.147 | [9] -0.037 | tipifarnib 0.044 | mubritinib -0.01

RIOK3 (UniProt O14730)
Sequence of UniProt O14730 (O14730 whole entry, looked up): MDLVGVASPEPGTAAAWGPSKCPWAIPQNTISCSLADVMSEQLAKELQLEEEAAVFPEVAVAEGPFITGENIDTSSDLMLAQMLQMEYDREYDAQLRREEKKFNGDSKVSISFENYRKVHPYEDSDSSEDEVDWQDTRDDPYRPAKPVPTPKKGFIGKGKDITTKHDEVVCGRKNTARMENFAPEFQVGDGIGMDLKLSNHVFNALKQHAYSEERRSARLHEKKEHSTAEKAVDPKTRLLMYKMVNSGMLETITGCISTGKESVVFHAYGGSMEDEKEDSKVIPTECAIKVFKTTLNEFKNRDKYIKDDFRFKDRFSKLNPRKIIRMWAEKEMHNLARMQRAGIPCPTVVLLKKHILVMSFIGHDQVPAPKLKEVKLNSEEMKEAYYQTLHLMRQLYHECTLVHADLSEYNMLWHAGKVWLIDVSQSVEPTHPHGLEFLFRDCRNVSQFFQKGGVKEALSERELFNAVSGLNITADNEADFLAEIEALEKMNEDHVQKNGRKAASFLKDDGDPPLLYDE
inactive: [1] -0.004 | crizotinib -0.031 | [2] 0.029 | [3] -0.026 | duvelisib 0.034 | gandotinib 0.086 | tozasertib -0.033 | [4] -0.011 | doramapimod -0.019 | ispinesib -0.004 | bafetinib -0.004 | [5] -0.02 | nilotinib -0.017 | [6] 0.06 | dasatinib 0.053 | [7] -0.01 | [8] 0.018 | [9] -0.005 | tipifarnib 0.002 | mubritinib 0.017

SDHC (UniProt Q99643)
active: [2] 0.457
inactive: [1] -0.304 | crizotinib 0.08 | [3] -0.045 | duvelisib 0.155 | gandotinib -0.023 | tozasertib 0.042 | [4] -0.111 | doramapimod -0.086 | ispinesib 0.047 | bafetinib 0 | [5] -0.127 | nilotinib 0.007 | [6] 0.068 | dasatinib 0.028 | [7] -0.056 | [8] -0.011 | [9] -0.024 | tipifarnib 0.211 | mubritinib 0.02

SETD3 (UniProt Q86TU7)
Sequence of UniProt Q86TU7 (Q86TU7 whole entry, looked up): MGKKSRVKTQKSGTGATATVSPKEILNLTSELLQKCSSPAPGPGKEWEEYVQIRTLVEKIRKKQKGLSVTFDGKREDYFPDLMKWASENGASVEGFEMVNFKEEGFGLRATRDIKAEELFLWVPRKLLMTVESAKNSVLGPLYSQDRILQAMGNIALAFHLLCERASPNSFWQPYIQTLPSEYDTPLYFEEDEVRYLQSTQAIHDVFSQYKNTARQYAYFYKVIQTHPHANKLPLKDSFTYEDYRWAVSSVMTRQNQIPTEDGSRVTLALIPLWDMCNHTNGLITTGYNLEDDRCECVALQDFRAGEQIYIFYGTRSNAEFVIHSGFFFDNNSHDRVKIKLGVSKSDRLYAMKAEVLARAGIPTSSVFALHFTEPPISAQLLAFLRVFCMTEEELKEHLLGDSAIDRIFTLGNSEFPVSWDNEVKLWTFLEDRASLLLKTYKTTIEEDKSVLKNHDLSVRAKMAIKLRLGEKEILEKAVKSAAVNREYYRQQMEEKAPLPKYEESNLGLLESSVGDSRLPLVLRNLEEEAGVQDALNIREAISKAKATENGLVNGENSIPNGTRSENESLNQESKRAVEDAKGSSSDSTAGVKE
inactive: [1] 0.007 | crizotinib 0.051 | [2] 0.076 | [3] -0.012 | duvelisib 0.005 | gandotinib 0.021 | tozasertib -0.037 | [4] 0.012 | doramapimod -0.026 | ispinesib 0.059 | bafetinib -0.015 | [5] -0.005 | nilotinib 0.002 | [6] -0.009 | dasatinib 0.006 | [7] -0.023 | [8] 0.033 | [9] 0.031 | tipifarnib 0.029 | mubritinib 0.052

RIOK2 (UniProt Q9BVS4)
Sequence of UniProt Q9BVS4 (Q9BVS4 whole entry, looked up): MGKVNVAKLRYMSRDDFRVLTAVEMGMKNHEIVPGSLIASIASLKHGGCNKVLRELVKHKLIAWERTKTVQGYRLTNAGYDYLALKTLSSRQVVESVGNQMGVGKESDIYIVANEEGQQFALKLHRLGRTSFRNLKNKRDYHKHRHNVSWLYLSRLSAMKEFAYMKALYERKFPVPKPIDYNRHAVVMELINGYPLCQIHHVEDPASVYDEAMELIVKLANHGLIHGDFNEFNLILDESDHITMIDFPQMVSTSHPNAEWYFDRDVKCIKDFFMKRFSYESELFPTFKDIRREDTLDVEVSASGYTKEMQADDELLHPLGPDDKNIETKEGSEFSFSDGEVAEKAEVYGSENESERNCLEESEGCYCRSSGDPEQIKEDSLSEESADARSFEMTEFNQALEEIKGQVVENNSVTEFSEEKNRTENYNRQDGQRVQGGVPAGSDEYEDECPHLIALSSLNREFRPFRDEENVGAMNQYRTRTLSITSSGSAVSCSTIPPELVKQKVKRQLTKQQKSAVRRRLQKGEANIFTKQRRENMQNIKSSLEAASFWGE
inactive: [1] 0.059 | crizotinib -0.057 | [2] -0.167 | [3] 0.189 | duvelisib -0.037 | gandotinib 0.263 | tozasertib -0.001 | [4] 0.053 | doramapimod 0.084 | ispinesib -0.019 | bafetinib 0.27 | [5] 0.003 | nilotinib 0.094 | [6] 0.202 | dasatinib 0.013 | [7] 0.231 | [8] -0.041 | [9] -0.067 | tipifarnib -0.003 | mubritinib 0.014

RDH13 (UniProt Q8NBN7)
Sequence of UniProt Q8NBN7 (Q8NBN7 whole entry, looked up): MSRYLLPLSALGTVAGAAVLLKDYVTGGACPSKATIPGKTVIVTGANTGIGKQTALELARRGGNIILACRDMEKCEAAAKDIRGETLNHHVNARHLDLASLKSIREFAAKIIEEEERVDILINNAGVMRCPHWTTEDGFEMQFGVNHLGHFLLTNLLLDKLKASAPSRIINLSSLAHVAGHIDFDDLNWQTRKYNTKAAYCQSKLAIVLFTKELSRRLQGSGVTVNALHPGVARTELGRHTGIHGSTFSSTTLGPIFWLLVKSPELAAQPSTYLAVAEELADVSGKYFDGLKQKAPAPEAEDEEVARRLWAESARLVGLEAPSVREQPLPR
active: ispinesib -0.322
inactive: [1] 0.04 | crizotinib -0.231 | [2] 0.161 | [3] -0.019 | duvelisib 0.082 | gandotinib -0.08 | tozasertib -0.101 | [4] 0.029 | doramapimod -0.037 | bafetinib -0.068 | [5] -0.03 | nilotinib 0.011 | [6] -0.044 | dasatinib -0.131 | [7] 0.019 | [8] 0.027 | [9] 0.016 | tipifarnib 0.022 | mubritinib -0.032

RPP14 (UniProt O95059)
Sequence of UniProt O95059 (O95059 whole entry, looked up): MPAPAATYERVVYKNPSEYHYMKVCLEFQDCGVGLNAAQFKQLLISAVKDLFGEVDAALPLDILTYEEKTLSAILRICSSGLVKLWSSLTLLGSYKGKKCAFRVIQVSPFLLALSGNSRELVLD
inactive: [1] -0.048 | crizotinib -0.046 | [2] 0.019 | [3] -0.076 | duvelisib -0.019 | gandotinib -0.119 | tozasertib 0.052 | [4] -0.054 | doramapimod 0.06 | ispinesib 0.03 | bafetinib 0.045 | [5] 0 | nilotinib -0.014 | [6] 0.019 | dasatinib 0.063 | [7] -0.013 | [8] -0.078 | [9] -0.054 | tipifarnib 0.003 | mubritinib -0.084

RCOR1 (UniProt Q9UKL0)
inactive: [1] 0.011 | crizotinib -0.033 | [2] 0.095 | [3] 0.071 | duvelisib 0.088 | gandotinib -0.046 | tozasertib 0.005 | [4] 0.041 | doramapimod 0.001 | ispinesib -0.031 | bafetinib 0.011 | [5] 0.021 | nilotinib -0.034 | [6] -0.107 | dasatinib -0.063 | [7] -0.062 | [8] -0.005 | [9] 0.033 | tipifarnib -0.087 | mubritinib 0.07

RAD51 (UniProt Q06609)
inactive: [1] 0.005 | crizotinib -0.061 | [2] -0.079 | [3] -0.019 | duvelisib 0.108 | gandotinib 0.01 | tozasertib -0.026 | [4] -0.005 | doramapimod -0.025 | ispinesib -0.009 | bafetinib -0.002 | [5] 0.021 | nilotinib -0.082 | [6] -0.006 | dasatinib -0.009 | [7] 0.04 | [8] 0.037 | [9] 0.003 | tipifarnib 0.11 | mubritinib -0.017

RPTOR (UniProt Q8N122)
Sequence of UniProt Q8N122 (Q8N122 whole entry, looked up): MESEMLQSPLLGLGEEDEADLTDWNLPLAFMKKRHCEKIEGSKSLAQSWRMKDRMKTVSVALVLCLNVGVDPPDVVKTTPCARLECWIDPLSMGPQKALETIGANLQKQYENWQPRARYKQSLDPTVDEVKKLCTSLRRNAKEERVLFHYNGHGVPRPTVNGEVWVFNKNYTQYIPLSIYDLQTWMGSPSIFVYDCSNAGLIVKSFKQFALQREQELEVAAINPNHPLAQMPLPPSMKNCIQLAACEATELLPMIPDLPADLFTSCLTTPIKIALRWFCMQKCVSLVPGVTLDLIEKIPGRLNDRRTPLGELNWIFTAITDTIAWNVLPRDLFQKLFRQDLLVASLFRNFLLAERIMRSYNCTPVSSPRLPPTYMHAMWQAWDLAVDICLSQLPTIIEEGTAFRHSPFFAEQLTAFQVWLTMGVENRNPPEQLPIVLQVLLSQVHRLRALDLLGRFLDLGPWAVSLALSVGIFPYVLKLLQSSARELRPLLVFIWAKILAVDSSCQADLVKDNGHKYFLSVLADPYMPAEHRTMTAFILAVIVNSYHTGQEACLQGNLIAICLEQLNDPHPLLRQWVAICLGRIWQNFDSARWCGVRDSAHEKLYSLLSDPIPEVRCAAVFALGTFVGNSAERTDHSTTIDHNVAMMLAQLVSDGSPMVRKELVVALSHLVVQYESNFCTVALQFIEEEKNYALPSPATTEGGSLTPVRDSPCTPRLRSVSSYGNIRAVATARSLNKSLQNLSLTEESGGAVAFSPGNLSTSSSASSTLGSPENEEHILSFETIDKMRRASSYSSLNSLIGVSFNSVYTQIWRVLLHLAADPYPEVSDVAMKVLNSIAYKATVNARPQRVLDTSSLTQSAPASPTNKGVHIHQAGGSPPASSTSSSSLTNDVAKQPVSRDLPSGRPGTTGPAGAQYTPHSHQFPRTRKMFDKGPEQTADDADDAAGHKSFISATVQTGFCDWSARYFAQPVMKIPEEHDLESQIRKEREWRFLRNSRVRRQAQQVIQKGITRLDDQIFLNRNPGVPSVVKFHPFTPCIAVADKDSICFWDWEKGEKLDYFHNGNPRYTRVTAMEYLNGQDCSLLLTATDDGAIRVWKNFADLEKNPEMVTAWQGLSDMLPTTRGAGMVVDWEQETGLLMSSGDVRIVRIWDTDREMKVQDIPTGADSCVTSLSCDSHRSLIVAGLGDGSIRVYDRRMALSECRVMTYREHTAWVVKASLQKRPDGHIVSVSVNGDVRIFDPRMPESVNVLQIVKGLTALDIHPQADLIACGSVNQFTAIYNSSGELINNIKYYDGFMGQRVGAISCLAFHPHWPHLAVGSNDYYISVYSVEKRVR
inactive: [1] 0.012 | crizotinib -0.188 | [2] -0.031 | [3] 0.033 | duvelisib 0.045 | gandotinib -0.115 | tozasertib 0 | [4] 0.01 | doramapimod -0.009 | ispinesib -0.114 | bafetinib -0.005 | [5] 0.034 | nilotinib -0.085 | [6] -0.103 | dasatinib -0.103 | [7] -0.045 | [8] -0.107 | [9] 0.009 | tipifarnib -0.062 | mubritinib 0.033

RDH11 (UniProt Q8TC12)
active: [4] 0.425
inactive: [1] 0.164 | crizotinib -0.303 | [2] 0.082 | [3] 0.116 | duvelisib 0.11 | gandotinib 0.115 | tozasertib -0.029 | doramapimod 0.098 | ispinesib -0.365 | bafetinib -0.119 | [5] -0.048 | nilotinib 0.099 | [6] -0.112 | dasatinib -0.079 | [7] -0.03 | [8] 0.015 | [9] -0.022 | tipifarnib 0.059 | mubritinib -0.033
